Measurements from PubChem BioAssay (NCI).
This is part of a sample that, as a whole, favours compounds with a hit. Of some 83,000 tested, about 20% had one in any assay.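 The test compound was applied at a single concentration to cells in 96-well plates for 48 hours, and percent growth was recorded.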 The source made the active and inactive calls. The calls were made as follows: active = growth percent below 10; inactive = the rest.

Test system: HL-60(TB) leukemia
Assay: NCI-60 one-dose screen, 48 h (100 = growth as untreated, 0 = no growth, -100 = all killed)
Details: 10 µM unless noted

Question: Which growth does the source give for `OC(c1cccc(OCc2ccccc2)c1)c1nnc(-c2ccccc2)o1` (centres undefined) here?
Answer: 96.3% (inactive)

Question: With `CN1CCN(CCCOc2cccc3nc(Nc4ccc(F)c(F)c4)ccc23)CC1` as the compound, how does the growth read?
Answer: 38.8% (inactive)

Question: With `Cc1nn(-c2ccccc2)c2nc3c(nc12)C1=NCCN1C(c1ccc(Cl)cc1)N3` (centres undefined) as the compound, how does the growth read?
Answer: 70.7% (inactive)

Question: `O=[N+]([O-])c1cc(C(F)(F)F)ccc1Sc1ccc(C(F)(F)F)cc1[N+](=O)[O-]` was tested. Which growth did it give?
Answer: 8.05% (active)

Question: For `CCN1CCN(CCNc2nccc(-c3c(-c4cccc(OC)c4)nc4occn34)n2)S1(=O)=O`, which growth is on record?
Answer: 119% (inactive)

Question: `O=[N+]([O-])c1cccc(-c2nc3sccn3c2-c2ccnc(NCCNS(=O)(=O)c3ccc(C(F)(F)F)cc3)n2)c1` was tested. Which growth did it give?
Answer: 16% (inactive)

Question: `O=S1(=O)c2ccccc2Oc2ccccc21` was tested. Which growth did it give?
Answer: 89.5% (inactive)

Question: With `O=C/C=C/c1ccc([N+](=O)[O-])cc1` as the compound, how does the growth read?
Answer: 106% (inactive)

Question: Which growth does the source give for `CCCCCCCCCCCCCCCC(=O)OCC1OC(n2cnc3c(=S)nc(N)[nH]c32)C(OC(=O)CCCCCCCCCCCCCCC)C1OC(=O)CCCCCCCCCCCCCCC` (centres undefined) here?
Answer: 86% (inactive)

Question: `C#CCOc1ccc(C2=NN(CCCC)C3N=C(Cl)c4ncn(CCCC)c4N23)cc1OCC#C` (centres undefined) was tested. Which growth did it give?
Answer: 99.4% (inactive)

Question: With `CCCCCCCCCC[N+](C)(C)N` as the compound, how does the growth read?
Answer: 90.2% (inactive)

Question: With `CN(C)c1ccc(N=Nc2ccc3ccccc3c2)cc1` as the compound, how does the growth read?
Answer: 61.6% (inactive)

Question: `COc1cccc(C(=O)Nc2cccc(NC(=O)c3ccccn3)c2)c1` was tested. Which growth did it give?
Answer: 87.8% (inactive)

Question: How did the growth turn out when `COc1ccc(-c2oc3cc(O)c(OC)c(O)c3c(=O)c2OC)cc1O` was run?
Answer: -8.34% (active)
